The text below walks through data of PubChem BioAssay AID2685 (National Center for Advancing Translational Sciences (NCATS), 2010).

The campaign covered roughly 320,000 compounds. About 2,100 (0.66%) were called active. About 53% were inconclusive and are not listed. The call rests on the fitted dose curve; in most records, active means well fitted inhibition curve with a large enough effect in the signal ratio, with a control signal flat (not every such curve was filed as active); inconclusive means small, poorly fitted or top-dose-only effect, or effect the other way, or a change in a side signal; inactive means flat fitted curve, though single readings scatter; the % refers to the signal ratio. Only a selection was taken, and actives are over-represented in it overall.
Potency means the concentration at half of the fitted maximal effect.

This test in a line: qHTS Assay for Lipid Storage Modulators in Drosophila S3 Cells.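 On cell number change: cells counted by Cell Tracker Red CMTPX staining in the red channel.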 On lipid storage change, negative = inhibition: on the % scale 0 is the no-effect control and ±100 the full control effect. The following applies: BODIPY lipid droplet fluorescence, 18-24 h, cells fed with added oleic acid; cell number change: measured here: cell count max response; series mostly up to 46.1 µM; lipid storage change, negative = inhibition: at the top concentration. The method, boiled down:
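Laser-scanning cytometry quantifies lipid droplet accumulation (500–530 nm total intensity; droplet/cell object ratio) in oleic acid-fed (400 uM added) Drosophila S3 cells treated with a concentration series. 20 uM Triacsin C defined 100% inhibition.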
For `COc1ccc2nc(NC(=O)c3ccco3)sc2c1`, the “lipid storage change, negative = inhibition” value is -16.9% (inactive) and the cell number change came out at 9.21%.

For the compound `CN(C)CC(C)(C)CNS(=O)(=O)c1ccc(Cl)cc1`, the “lipid storage change, negative = inhibition” value is 1.02% (inactive) and the cell number change amounted to 27.8%.

As for `Cc1ccc(-c2nnc(SCC#N)n2N)cc1`, the “lipid storage change, negative = inhibition” value was 10.1% (inactive) and the cell number change is 6.27%.

With `Nc1c(C(=O)NCCc2ccccc2)nnn1Cc1ccc(Br)cc1F`, the compound was classed as inactive and the cell number change was 2.88%.

On to `CC1(C)N=C(/C=N/O)CN1O`, for which the Potency was 6.51 µM (active) and the cell number change is 1.43%.

Take `CC(C)N1CCc2c(sc(NC(=O)c3ccc(S(=O)(=O)N(C)CC4CCCO4)cc3)c2C(N)=O)C1` (stereo not given): the Potency was 7.31 µM (active) and the cell number change was -19.4%.

Consider `CCc1cccc(CC)c1NC(=O)C1SC(=Nc2ccccc2C)C(c2nc3ccccc3s2)=C1N` (stereo not given), for which the result was inactive.

Take `CN(C)S(=O)(=O)c1ccc(N2CCCC2)c(C(=O)Nc2ccccc2F)c1`: the “lipid storage change, negative = inhibition” value was 14.2% (inactive) and the cell number change is 25.2%.

Consider `O=c1oc(-c2cccs2)nc2sc3c(c12)CCCCC3`, for which the “lipid storage change, negative = inhibition” value is -9.97% (inactive) and the cell number change was 7.26%.

On to `N/C(=N\OC(=O)c1cccc2ccccc12)c1ccncc1`, for which the compound was called inactive and the cell number change was 1.71%.

For the compound `O=C1/C(=C/c2ccsc2)N2CCC1CC2`, the “lipid storage change, negative = inhibition” value was -0.371% (inactive) and the cell number change was -5.13%.

Regarding `Cc1c(N)cccc1-c1nc2ccccc2[nH]1`, the “lipid storage change, negative = inhibition” value was -2.3% (inactive) and the cell number change was -2.56%.

With `CCOc1ccc(NC(=O)Nc2ccc(NC(C)=O)cc2)cc1`, the “lipid storage change, negative = inhibition” value was 3.13% (inactive) and the cell number change is 11%.

As to `O=C(Nc1ccc(Cl)cc1N1CCOCC1)C1CC1`, the “lipid storage change, negative = inhibition” value is -18.3% (inactive) and the cell number change worked out at -0.587%.

In the case of `COc1ccc(Oc2cccc(Cl)c2CNC(=O)CCCC(=O)O)cc1`, the “lipid storage change, negative = inhibition” value was 19% (inactive) and the cell number change amounted to -4.23%.

Consider `COc1ccc(NC(=O)c2cccs2)cc1`, for which the “lipid storage change, negative = inhibition” value is 0.392% (inactive) and the cell number change turned out to be -1.91%.

Take `CC1CCCCN1Cc1c(O)ccc2c(=O)c(-c3ccc(Cl)cc3Cl)coc12` (stereo not given): the “lipid storage change, negative = inhibition” value is 0.45% (inactive) and the cell number change was -3.44%.

Consider `O=C(Nc1cc(S(=O)(=O)N2CCOCC2)ccc1O)c1ccco1`, for which the result was inactive and the cell number change is -13.8%.

As for `O=S(=O)(Nc1ccc(Br)cc1)c1cccc(NC(=S)NCCN2CCOCC2)c1`, the result was inactive and the cell number change worked out at 13%.

As to `COc1ccc(CC(=O)Nc2nc(-c3ccc(F)c(F)c3)cs2)cc1OC`, the Potency was 6.51 µM (active) and the cell number change was 21%.

Regarding `CCc1cc2c(COC(=O)c3cc(S(=O)(=O)N4CCOCC4)ccc3F)cc(=O)oc2cc1O`, the Potency is 18.4 µM (active) and the cell number change is -14.4%.

Turning to `COc1cccc2cc(C(=O)NCCc3ccccc3)c(=O)oc12`, the “lipid storage change, negative = inhibition” value was 6.67% (inactive) and the cell number change came out at 4.66%.

For `O=P(c1ccccc1)(c1ccccc1)C(O)c1ccncc1` (stereo not given), the “lipid storage change, negative = inhibition” value is 15.5% (inactive) and the cell number change was 15.4%.

As to `O=C1c2ccccc2C(=O)N1Cc1ccccn1`, the compound was called inactive and the cell number change was -28%.

Turning to `S=c1[nH]nc(-c2ccncc2)n1/N=C/c1cccc2ccccc12`, the “lipid storage change, negative = inhibition” value is 11.2% (inactive) and the cell number change worked out at 15.5%.

For the compound `CC1CCCC(C)N1C(=O)Cn1cc(/C=C2/C(=O)Nc3ccccc32)c2ccccc21` (stereo not given), the Potency was 23.1 µM (active) and the cell number change is -83.5%.

Turning to `O=c1c(Cl)c(NCc2ccccc2Cl)cnn1C12CC3CC(CC(C3)C1)C2`, the Potency is 13 µM (active) and the cell number change was determined as -8.24%.

For `CCN(CC)C(=O)COC(=O)c1ccc(O)cc1`, the Potency is 20.6 µM (active) and the cell number change came out at 4.39%.

Take `Cc1ccc(NS(=O)(=O)c2cccc(C(=O)NCC(c3ccco3)N3CCCC3)c2)cc1` (stereo not given): the “lipid storage change, negative = inhibition” value was 9.46% (inactive) and the cell number change was -2.68%.

With `CCC(=O)Nc1ccc(S(=O)(=O)Nc2ccc(Cl)nn2)cc1`, the “lipid storage change, negative = inhibition” value was 1.32% (inactive) and the cell number change is -1.17%.

Regarding `CCc1nnc(NC(=O)CSc2nc3ccccc3o2)s1`, the compound was classed as inactive.

For `CCOC(=O)c1sc(=NC(=O)c2ccc(OC)c(OC)c2)n(C)c1C`, the “lipid storage change, negative = inhibition” value was 9.28% (inactive) and the cell number change came out at 0.273%.

For `O=C(CCCCCn1c(=O)[nH]c2ccsc2c1=O)N1CCCCC1`, the “lipid storage change, negative = inhibition” value is -10% (inactive) and the cell number change is -7.73%.

In the case of `O=C(CCN1CCN(CCO)CC1)Nc1ccc(F)c(F)c1`, the Potency is 6.51 µM (active) and the cell number change is 1.67%.

For the compound `CC(C)Oc1cccc(C(=O)C2CCCN(C(=O)c3ccc4c(c3)OCO4)C2)c1` (stereo not given), the “lipid storage change, negative = inhibition” value was -19.1% (inactive) and the cell number change was determined as -14.4%.

With `COc1ccc(C(=O)COC(=O)C(CCSC)NC(=O)COc2ccccc2)cc1` (stereo not given), the “lipid storage change, negative = inhibition” value was 7.97% (inactive) and the cell number change was -12.5%.

Turning to `O=C(O)CC(C(=O)Nc1ccc(Cl)c(Cl)c1)C1CCCO1` (stereo not given), the Potency was 20.6 µM (active) and the cell number change is 12.1%.

Consider `Cc1cc[n+]2c3c(cccc13)CCC2`, for which the outcome was inactive and the cell number change came to 21.6%.

Take `CCS(=O)(=O)c1nc(S(=O)(=O)c2ccc(C)cc2)c(NCc2ccccn2)s1`: the “lipid storage change, negative = inhibition” value is -3.31% (inactive) and the cell number change is 2.5%.

On to `O=C(Nc1ccc(C2CC2(Cl)Cl)cc1)c1ccccc1Br` (stereo not given), for which the “lipid storage change, negative = inhibition” value was 20.5% (inactive) and the cell number change was determined as 13.5%.

As for `O=C(OCCOCCN=C1NS(=O)(=O)c2ccccc21)c1ccncc1`, the “lipid storage change, negative = inhibition” value was -5.87% (inactive) and the cell number change was determined as 0.489%.

On to `CC(=O)C1=C(Nc2ccccc2)CC(C)(O)C(C(C)=O)C1c1ccccc1` (stereo not given), for which the “lipid storage change, negative = inhibition” value was 5.22% (inactive) and the cell number change came out at 6.32%.

Turning to `COC(=O)c1sccc1NC(=O)CC1C(=O)NCCN1C(=O)Nc1cc(Cl)ccc1OC` (stereo not given), the “lipid storage change, negative = inhibition” value is 8.74% (inactive) and the cell number change was 13.4%.

Regarding `Cc1ccccc1NC(=O)CCc1nnc2ccc(N3CCC4(CC3)OCCO4)nn12`, the “lipid storage change, negative = inhibition” value was -6.37% (inactive) and the cell number change is 15.5%.

Turning to `CC(C)c1ccc(C(O)P(=O)(OCc2ccccc2)c2ccc(N(C)C)cc2)cc1` (stereo not given), the “lipid storage change, negative = inhibition” value was -15.1% (inactive) and the cell number change stood at 1.68%.

As for `CC(=O)Nc1ccc(NC(=O)Nc2cc(C)cc(C)c2)cc1`, the “lipid storage change, negative = inhibition” value is -8.79% (inactive) and the cell number change is 7.61%.
